# Assay outcomes from PubChem BioAssay.
# Compounds with a hit are over-represented: about 2.4% of the library has one in this group of screens.
# SENP8 block-1 – SENP8 protease inhibitors, primary screen, biochemical, luminescence; Sentrin-specific protease 8 (Homo sapiens), Q96LD8; purified SENP8, Z-RLRGG-aminoluciferin cleavage; inhibition, % at 10 µM; 1.2% of 330,000 active; in the data active = inhibition above about 50%
# Target sequence (Q96LD8 whole entry, looked up): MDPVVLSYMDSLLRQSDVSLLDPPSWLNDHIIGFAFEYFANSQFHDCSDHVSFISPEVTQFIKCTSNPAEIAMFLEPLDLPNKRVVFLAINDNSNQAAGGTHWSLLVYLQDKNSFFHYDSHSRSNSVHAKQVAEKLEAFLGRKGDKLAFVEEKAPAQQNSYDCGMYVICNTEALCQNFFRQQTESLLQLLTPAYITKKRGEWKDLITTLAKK
# Platelet DG rel – inhibitors of platelet dense granule secretion, primary screen, cell-based, MLPCN, human platelets; 0.22% of 300,000 active; inhibition, %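 (compounds screened at 7.5 µM in platelet-rich plasma)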; human platelet-rich plasma, SFLLRN dense granule ATP release, luminescence; AID 1663, 2009;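 active = mean replicate score, as percent of positive control, at or above 50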
# SENP7 inh – SENP7 protease inhibitors, primary screen, biochemical, luminescence, uHTS; Sentrin-specific protease 7 (Homo sapiens), Q9BQF6; recombinant SENP7, Z-RLRGG-aminoluciferin luminescence, 40 min; inhibition, % at 5 µM; 1.5% of 330,000 active;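 active = inhibition above about 50% at the single test dose, limit read from the data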;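 also: plate controls were DMSO with enzyme for no effect and no enzyme buffer wells for full effect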
# Target sequence (Q9BQF6 706-1050 limits assumed): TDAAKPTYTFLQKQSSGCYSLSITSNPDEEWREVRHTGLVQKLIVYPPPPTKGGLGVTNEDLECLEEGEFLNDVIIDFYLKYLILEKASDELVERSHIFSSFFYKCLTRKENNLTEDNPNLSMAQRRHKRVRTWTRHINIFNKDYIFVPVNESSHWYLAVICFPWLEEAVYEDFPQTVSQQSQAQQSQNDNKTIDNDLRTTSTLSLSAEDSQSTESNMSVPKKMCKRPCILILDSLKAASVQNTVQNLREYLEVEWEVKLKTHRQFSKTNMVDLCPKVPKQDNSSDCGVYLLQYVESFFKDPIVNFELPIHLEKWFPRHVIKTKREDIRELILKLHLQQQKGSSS
# SENP6 inh – SENP6 protease inhibitors, primary screen, biochemical, luminescence, uHTS. inhibition, % at 10 µM. Recombinant SENP6 catalytic domain, aminoluciferin luminescence. 1.8% of 330,000 active. Sentrin-specific protease 6 (Homo sapiens), Q9GZR1;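 active = inhibition above about 50% at the single tested dose, limit read from the data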;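 also: plate controls were DMSO wells with enzyme for no effect and DMSO wells lacking enzyme for full effect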
# SENP8 block-2 – human SENP8 protease inhibitors, primary screen, biochemical, fluorescence, Nedd8 protein substrate, uHTS. Sentrin-specific protease 8 (Homo sapiens), Q96LD8. recombinant SENP8. inhibition, % at 20 µM. 0.64% of 360,000 active; in the data active = inhibition mostly above about 40%, no sharp cut-off; inactive = mostly below about 27%
# An asterisk follows results filed as active; . = no result given.
SMILES,SENP8 block-1,Platelet DG rel,SENP7 inh,SENP6 inh,SENP8 block-2
N#CC1C(C#N)C2CCC1C1C2N1c1ccccc1 (stereo not given),.,.,.,.,19.3
C[C@]12C[C@@H](O)[C@H](O)CC1=CCC1C2CC[C@@]2(C)C1CC[C@@H]2O (stereo not given in full),-7.8,.,-7.7,-8.8,13.7
CCn1nc(-c2cccs2)nc2c(=O)n(C)c(=O)nc1-2,.,.,.,.,80.5*
CN1C(=O)C(=Cc2ccc(N3CCCCC3)o2)C(=O)N(C)C1=S,1.0,4.5,11.3,-14.9,43.2*
CC[n+]1c(-c2ccccc2)c2cc(N)ccc2c2ccc(N)cc21,.,.,.,.,96.9*
COc1cccc(N2C(=O)NC(=O)/C(=C/c3ccc4c(c3)Cc3ccccc3-4)C2=O)c1,-12.5,0.3,2.3,-12.2,-32.5
COCCCNC(=O)c1c(N)n(Cc2ccco2)c2nc3ccccc3nc12,0.4,-13.1,-0.5,6.6,-463.6
COc1cccc(N2C(=O)NC(=O)/C(=C/c3ccc([N+](=O)[O-])s3)C2=O)c1,25.3,12.0,5.1,44.4,47.5*
COC1C(C)OC(OC2CC(C)(O)Cc3cc4c(c(O)c32)C(=O)c2c(O)cc3c(c2C4=O)OC2OC3(C)C(O)C(N(C)C)C2O)C(OC)C1(C)OC (stereo not given),.,.,.,.,41.0*
CNC(=O)Oc1cccc2c1OC(C)(C)O2,.,.,.,.,6.5
COc1ccc(C2NCCc3[nH]cnc32)cc1 (stereo not given),-1.2,0.1,9.1,-6.7,11.2
Cc1cc(C)n(-c2ccc(NN=C(C#N)C#N)cc2)n1,90.0*,1.5,89.7*,91.8*,22.5
COC(=O)C1=C(c2ccc(F)cc2F)C[C@@H]2CC[C@H]1N2C,-2.1,.,4.8,-5.5,6.1
COc1ccc(OC)c(N2C(=O)/C(=C/c3ccco3)C(=O)NC2=S)c1,22.5,4.0,-0.4,-43.1,.
COc1ccc(N2C(=O)NC(=O)/C(=C/c3ccc([N+](=O)[O-])s3)C2=O)cc1,9.9,4.5,11.0,13.8,69.2*
O=[N+]([O-])/C=C/c1c(Cl)cccc1Cl,.,.,.,.,7.0
CC(=O)Nc1ccc(OC(=O)N(C)c2ccccc2)cc1,0.9,53.0*,0.3,10.6,14.6
CC1CC2CC(=O)CCC2(C)C2CCC3(C)C(O)CCC3C12 (stereo not given),.,.,.,.,15.6
CC(C)(C)C(=O)O[C@H]1CC[C@@]2(C)C(=CC(=O)C3C2CC[C@]2(C)C(=O)[C@@H](F)CC32)C1 (stereo not given in full),4.6,.,-7.3,-6.8,1.8
Cn1c(O)c(/C=C2\N=c3ccccc3=C2CCNC(=S)NC2CC2)c(=O)n(C)c1=O,-2.1,-7.9,12.0,-3.5,-7.3
CC1=C(N2CC2)C(=O)C(CO)=C(N2CC2)C1=O,.,.,.,.,63.1*
CC(=O)c1ccc2c(c1)C1C(Cl)C(Sc3ccccc3[N+](=O)[O-])CC1C(C(=O)O)N2 (stereo not given),.,.,.,.,77.7*
NCCc1cc(O)c(O)cc1O,.,.,.,.,36.0*
COc1ccc(N2C(=O)NC(=O)/C(=C\c3ccc([N+](=O)[O-])s3)C2=O)cc1,25.7,0.7,13.6,18.9,44.2*
CCN(CC)c1ccc(C=C2C(=O)N(C)C(=S)N(C)C2=O)o1,4.0,10.8,4.8,3.4,18.2
SMILES,SENP8 block-1,Platelet DG rel,SENP7 inh,SENP6 inh,SENP8 block-2
COc1ccc(CN2C(=O)NC(=O)/C(=C/c3ccc([N+](=O)[O-])s3)C2=O)cc1,10.5,2.3,3.3,33.7,42.9*
CN(C(=O)Oc1ccc(C(=O)c2ccc(Cl)cc2)cc1)c1ccccc1,-1.2,2.8,1.5,4.7,17.2
CCOc1ccc2nc(N=Nc3c(O)[nH]c(=O)[nH]c3=O)sc2c1,2.5,3.6,-1.8,-0.4,44.9*
CC(=O)c1cn(CC(=O)NCCc2c[nH]c3ccccc23)c2ccccc12,-3.5,-1.0,-12.9,8.8,3.2
C[CH2][Hg][S]c1ccccc1C(=O)O,3.3,.,-0.3,7.5,6.6
c1ccc(-c2nnc(C3CC(c4cccnc4)=NO3)o2)cc1 (stereo not given),1.7,3.6,-9.8,-3.6,-43.7
COC(COC(N)=O)C1=C(N2CC2)C(=O)C(C)=C(N2CC2)C1=O (stereo not given),.,.,.,.,38.3
CCOC(=O)C1(c2ccccc2)CCN(CCC(=O)Nc2cccc(Br)c2)CC1,0.4,.,4.5,-20.1,11.7
COc1c(C=C2C(=O)NC(=O)NC2=O)c(CCN(C)C(=O)c2ccccc2)cc2c1OCO2,-11.9,8.5,4.0,-13.8,44.1*
O=C1NC(=O)N(Cc2ccc(F)cc2)C(=O)/C1=C\c1ccc([N+](=O)[O-])s1,17.9,4.9,4.2,31.9,50.4*
O=[N+]([O-])c1ccc(NC2CCCC2)c2ccncc12,15.1,-11.4,19.4,39.7,47.1*
COC(=O)Cn1cc(C=C2C(=O)NC(=O)NC2=O)c2ccccc21,-7.9,-15.0,-19.7,-2.1,28.8
O=C1NC(=O)C(=Cc2ccc(N3CCN(C(=O)c4ccccc4)CC3)c([N+](=O)[O-])c2)C(=O)N1,-4.2,0.0,-1.5,7.6,41.0*
COC(=O)C1=C(c2ccccc2OCc2ccccc2)C[C@@H]2CC[C@H]1N2C(=O)NCc1ccc([N+](=O)[O-])cc1,-10.2,.,-5.0,0.1,17.0
CCC(=NCCc1ccccc1)c1c(O)[nH]c(=O)[nH]c1=O,6.7,73.2*,7.5,11.0,13.7
CCn1nc(/C=C/c2ccccc2)nc2c(=O)n(C)c(=O)nc1-2,96.2*,-8.6,96.2*,88.8*,72.8*
CCNc1nc(Cl)nc(NC(C)C)n1,3.4,55.9*,1.8,8.1,11.2
